# A selection: hits, their analogues and other compounds. The true share with any hit is near 0.87%.
# FEN1 inh – inhibitors of human flap endonuclease 1; P39748; Recombinant FEN1 flap cleavage, fluorescence, 15 min; Potency, µM (doses to about 114 µM), without a hit: at the top dose activity change, negative = inhibition, most hits filed as inhibitors; hit rate 0.35% among 390,000; AID 588795; further: nearly all actives have a fitted effect of over 65% in size
#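 With each library titrated from low to high concentration, compounds met 10 nM FEN1 for 15 min at room temperature before 50 nM substrate was added; readings at 0 and 15 min fed four-parameter Hill curve fits.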
# RECQ1 inh – blocks DNA unwinding by human RECQ1; RECQ1 DNA unwinding, red fluorescence kinetic read; hit rate 0.54% among 240,000; P46063; Potency, µM (highest dose often 57.3 µM), for the others: at the top dose activity, negative = inhibition, actives largely listed as inhibitors;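 further: plate controls were vehicle for no effect and no enzyme for full effect; nearly all actives have a fitted effect of over 30% in size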
# Target sequence (P46063 whole entry, looked up): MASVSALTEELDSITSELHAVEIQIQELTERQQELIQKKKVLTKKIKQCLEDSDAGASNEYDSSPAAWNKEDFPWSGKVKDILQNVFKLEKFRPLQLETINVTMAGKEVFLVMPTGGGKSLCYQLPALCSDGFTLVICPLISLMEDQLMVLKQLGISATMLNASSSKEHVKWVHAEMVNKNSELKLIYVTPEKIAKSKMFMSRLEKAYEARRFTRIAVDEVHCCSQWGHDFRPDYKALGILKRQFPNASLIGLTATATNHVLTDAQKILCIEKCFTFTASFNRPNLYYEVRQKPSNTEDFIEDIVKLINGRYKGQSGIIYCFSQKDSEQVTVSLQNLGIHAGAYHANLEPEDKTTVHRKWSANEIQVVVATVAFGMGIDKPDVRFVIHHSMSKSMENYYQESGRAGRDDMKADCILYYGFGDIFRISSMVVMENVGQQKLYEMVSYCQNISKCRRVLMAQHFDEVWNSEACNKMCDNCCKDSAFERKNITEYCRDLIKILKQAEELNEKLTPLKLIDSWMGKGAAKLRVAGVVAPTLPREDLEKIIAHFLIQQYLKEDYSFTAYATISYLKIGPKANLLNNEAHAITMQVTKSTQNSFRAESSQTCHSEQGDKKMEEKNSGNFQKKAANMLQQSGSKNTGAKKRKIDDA
#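 RECQ1T1 50 nM; forked duplex (20 bp + 30-nt ss tails) 200 nM, ATP 2 mM final; pH 8.0, 2 mM MgCl2, 2.5 ug/ml poly(dI-dC); 15 min compound preincubation; discontinuous kinetic read over 2 h at RT.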
# BLM inh – blocks DNA unwinding by human BLM helicase; recombinant BLM DNA unwinding, fluorescence dequenching; Potency, µM (series often up to 56.1 µM), without a hit: at the highest dose activity change, negative = inhibition, most hits filed as inhibitors; hit rate 0.2% among 350,000;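 further: plate controls were vehicle for no effect and no enzyme for full effect; nearly all actives have a fitted effect of over 35% in size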
# WRN helicase inh – WRN helicase (human) inhibition. Q14191. WRN helicase unwinding, fluorescent forked duplex, kinetic. Potency, µM (titrated, usually from 114 µM), for the others: top-dose activity change, negative = inhibition, usual class: inhibitors. hit rate 0.46% among 360,000; further: nearly all actives have a fitted effect of over 55% in size
#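 Primary qHTS, 1536-well format. 20 nM WRN + compound, 15 min RT; start with 100 nM forked fluorophore/quencher duplex, 2 mM ATP (final); kinetic read ex 525/em 598 nm.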
# APE1 inh-1 – inhibitors of human APE1 endonuclease; P27695; recombinant APE1, TAMRA/BHQ-2 abasic DNA cleavage fluorescence; Potency, µM (series often up to 65.8 µM), for the others: at the top dose activity change, negative = inhibition, hits mostly inhibitors; hit rate 0.35% among 350,000;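 further: plate controls were vehicle for no effect and reference inhibitor for full effect; nearly all actives have a fitted effect of over 55% in size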
#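 Measures dequenching upon AP-site incision of a 5'-TAMRA/3'-BHQ-2 THF-containing duplex, 50 nM; human APE1 0.75 nM after 15 min room-temperature exposure to compound; kinetic three-point read at one-minute spacing.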
# DNA dye displace – counter-screen for APE1 inhibitors: DNA dye displacement. Potency, µM (highest dose often 28.5 µM), inactives show top-dose activity change, negative = inhibition, actives largely listed as inhibitors. hit rate 7% among 480. AID 2564. DNA fluorescent dye displacement counterscreen, fluorescence. shares compounds with APE1 inh-1;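 further: loss of thiazole orange fluorescence as the dye is displaced from duplex DNA; 0% = ThO with dsDNA and no compound and -100% = ThO without dsDNA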
# EndoIV counter – counter-screen for APE1 inhibitors: inhibitors of E. coli endonuclease IV; shares compounds with APE1 inh-1; Potency, µM (doses to about 27.1 µM), without a hit: at the highest dose activity change, negative = inhibition, most hits filed as inhibitors; E. coli Endo IV, fluorogenic AP-site DNA cleavage; AID 2565; hit rate 4% among 560;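 further: plate controls were uninhibited enzyme wells for no effect and no enzyme buffer wells for full effect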
# APE1 inh-2 – confirmation of inhibitors of human APE1 endonuclease | Potency, µM (top dose mostly 57.1 µM), without a hit: at the highest dose activity change, negative = inhibition, actives largely listed as inhibitors | hit rate 44% among 750 | purified APE1, fluorogenic abasic-site DNA cleavage | shares compounds with APE1 inh-1; further: nearly all actives have a fitted effect of over 30% in size
# APE1 FP – APE1 (human) DNA binding inhibition, fluorescence polarization; shares compounds with APE1 inh-1; APE1 binding to TAMRA-labelled double-stranded DNA, fluorescence polarization displacement; hit rate 7% among 480; Potency, µM (top dose mostly 28.5 µM), inactives show at the highest dose activity, negative = inhibition, usual class: inhibitors; AID 2573
# Starred values were filed as active, the others as inactive; i = inactive; ? = inconclusive; / = not tested or not shown; ! = a repeat was not active; [ ] = dose if it differs, or a comment. The call rests on the fitted dose curve; in most records, active means well fitted curve in the direction sought with a large enough effect; inconclusive means small, poorly fitted or top-dose-only effect, or another doubt; inactive means no such curve, though single readings can be large; an effect the other way counts as inactive or inconclusive. Unless noted, on the % scale 0 is the no-effect control and ±100 the full control effect; potency means the concentration at half of the fitted maximal effect.
SMILES,FEN1 inh,RECQ1 inh,BLM inh,WRN helicase inh,APE1 inh-1,DNA dye displace,EndoIV counter,APE1 inh-2,APE1 FP
CCn1cc2nc(SCC(=O)Nc3ccc(C)cc3)n(Cc3ccc(C)cc3)c(=O)c2n1,8%,/,-25%,/,/,/,/,/,/
CC1(OC(=O)c2ccco2)C(=O)C=C2C=C(c3ccsc3)OC=C2C1=O (centres undefined),/,-2%,7%,/,?,/,/,/,/
COc1cc(O)cc2cc3c(c(O)c12)C(=O)CC(C)(O)O3 (centres undefined),?,-7%,-18%,-7%[11.6 µM],?,19%,5%,14µM*,?
CC1(C)OC(=O)C(=Cc2ccc(-c3ccc(Cl)c(C(=O)O)c3)o2)C(=O)O1,?,-3%,44%,45µM*,22µM*,0%,2%,?,-4%
Cc1ccc(C)c(NC(=O)CSc2c3c(nc4ccc(Cl)cc24)CCCC3)c1,15%,/,-16%,/,/,/,/,/,/
Cc1ccc(OC(C)C(=O)Nc2nonc2-c2ccc(Br)cc2)cc1C (centres undefined),12%,/,0%,/,/,/,/,/,/
N#Cc1nc(Nc2ccccc2)nc(NC2CCCCC2)n1,/,-9%,-15%,/,35µM*,-6%[57.1 µM],17%[57.1 µM],-2%,?
Cc1ccc(NC2=C/C(=N/S(=O)(=O)c3cccs3)c3ccccc3C2=O)cc1C,0%,0%,-5%,-5%,-3%,/,/,/,/
CCOC(=O)[C@H](CCc1ccccc1)N[C@@H](C)C(=O)N1CCC[C@H]1C(=O)O,11%,-7%,-9%,-3%,0.063µM*!,-2%[57.1 µM],25%[57.1 µM],6%,5%[57.1 µM]
Cc1ccccc1-n1c(C)cc(/C=C2/C(=N)N3C(c4ccccc4)=CSC3=NC2=O)c1C,-4%,-9%,-5%,-13%,3%,/,/,/,/
COc1c(-c2ccc(O)c(O)c2)oc2cc(O)cc(O)c2c1=O,25µM*,18µM*!,11µM*!,32µM*,?,?,59%,?,1%
Cn1c(SCC(=O)Nc2ccc3nc(SCC(=O)N4CCCC4)sc3c2)nnc1-c1ccccc1,-24%,?,-27%,?,?,/,/,-39%,/
CC1(C)CC(=O)c2cc(-c3nc(-c4ccc(Cl)cc4)cs3)c(=O)n(-c3cccc(F)c3)c2C1,9%,/,-5%,/,/,/,/,/,/
Cc1ccc2c(c1)C1C=CCC1C(C(=O)O)N2 (centres undefined),/,8.9µM*,14µM*,/,16µM*,?,0%,14µM*,-26%
CC(=O)Nc1nonc1-c1nnc(SCC(=O)Nc2cc(C)ccc2C)n1-c1ccccc1,12%,/,-2%,/,/,/,/,/,/
O=c1c(O)c(-c2ccccc2O)oc2cc(O)cc(O)c12,/,-4%,-3%,/,-5%,/,/,/,/
CCc1ccc(CNC(=O)C2Cc3cc(S(=O)(=O)N4CCCCCC4)ccc3N2C(C)=O)cc1 (centres undefined),3%,/,0%,/,/,/,/,/,/
Cc1cc(C(=O)N/N=C/c2ccc(O)c(O)c2O)c(C)n1-c1ccccc1,-29%,-1%,-7%,-5%,4.5µM*,-10%,30%,?,-87%
CN(C)C(=O)Nc1ccc(Cl)c(Cl)c1,/,i,3%,/,?,-3%[57.1 µM],20%[57.1 µM],32µM*,10%[57.1 µM]
Cc1c(N)cc(N)cc1C(=O)O,-22%,-1%,-5%,-4%,20µM*,1%,4%,-7%[24.4 µM],-5%
Cc1ccccc1N=C1NC(=O)/C(=C/c2cccn2-c2cccc(C(=O)O)c2)S1,-15%,-19%,-5%,?,18µM*,-4%,14%,11µM*,?
CS(=O)(=O)N1Cc2ccccc2CC1C(=O)OCC(=O)Nc1ccc2ccccc2c1 (centres undefined),-9%,-16%,-20%,-35%,?,?,?,?,?
CCCCC#Cc1ccccc1CC(=O)Nc1ccccc1,-15%,-4%,-3%,-9%,3%,/,/,?,/
CCOC(=O)c1sc2nc3c(SCCC(=O)O)cc(C(=O)c4cc(OC)ccc4O)cn3c(=O)c2c1C,?,?,?,-23%,1.6µM*,?,11%,2.2µM*,?
O=c1cc(CCl)nc2sc3ccccc3n12,-1%,-16%,-11%,-5%[11.6 µM],?,/,/,?,/
SMILES,FEN1 inh,RECQ1 inh,BLM inh,WRN helicase inh,APE1 inh-1,DNA dye displace,EndoIV counter,APE1 inh-2,APE1 FP
CN(CCCS(=O)(=O)[O-])c1ccc(/C=C/c2ccc3ccccc3[n+]2C)cc1,-5%,/,-8%,-1%,-3%,/,/,/,/
O=C(CCc1nc2cccnc2n1Cc1cccs1)Nc1cccc(Cl)c1,-13%,/,-11%,/,/,/,/,/,/
O=C(O)CSC1CC(=O)N(c2ccc(Cl)cc2)C1=O (centres undefined),-1%,-3%,0%,-3%,3%,/,/,/,/
CN(C)c1ccc(/C=C/c2c3ccccc3cc[n+]2[O-])cc1,-2%,/,/,/,/,/,/,/,/
O=S(=O)(O)c1ccc2c(c1)-c1nc-2nc2[nH]c(nc3nc(nc4[nH]c(n1)c1ccc(S(=O)(=O)O)cc41)-c1ccc(S(=O)(=O)O)cc1-3)c1ccc(S(=O)(=O)O)cc21,/,0.56µM*,1.6µM*,/,0.32µM*,0.56µM*,-93%[57.1 µM],0.05µM*,0.14µM*
Cc1ccc(NC(=O)CN2C(=O)S/C(=C\c3ccc(-c4cccc(C(=O)O)c4C)o3)C2=O)cc1,/,?,1%,/,?,/,/,40µM*,/
O[C@@](CCN1CCCCC1)(c1ccccc1)C1CCCCC1,/,4%[25.9 µM],-2%[21.4 µM],/,-72%[21 µM],-3%,17%,2%[24.4 µM],?
COc1cc(-c2noc(-c3ccc(N(C)C)c([N+](=O)[O-])c3)n2)cc(OC)c1OC,-16%,/,-27%,/,/,/,/,/,/
O=C1CC(c2ccc(O)cc2)Oc2cc(O)ccc21 (centres undefined),11%,/,/,0%,/,/,/,/,/
Nc1ccn([C@@H]2O[C@H](CO)[C@@H](O)C2O)c(=O)n1 (some centres undefined),-2%,-10%,3%,3%,-3%,-3%[57.1 µM],22%[57.1 µM],-6%,7%[57.1 µM]
